Measurements from PubChem BioAssay AID2283112 (EPA ToxCast).
Results filed as inconclusive are left out. The source made the active and inactive calls. How the source made its calls: active means hit-call score of the fitted dose curve at least 0.9, where 1 is the maximum; inconclusive means response in the unintended direction; inactive means score below 0.9.

Molecular target: rat CYP1A1, Cyp1a1 (gene 24296) (UniProt P00185)
Test: NVS_ADME_rCYP1A1: NovaScreen (NVS) CYP450-related Enzyme Activity (ADME) Assay for rat CYP1A1
Protocol: NVS_ADME_rCYP1A1 is a biochemical, single-readout assay that uses extracted gene-proteins from baculovirus-insect cells in a cell-free assay. Measurements were taken 1 hour after chemical dosing in a 96-well plate.NVS_ADME_rCYP1A1 is one of one assay component(s) measured or calculated from the NVS_ADME_rCYP1A1 assay. It is designed to make measurements of enzyme activity, a form of enzyme reporter, as detected with fluorescence intensity signals by Fluorescence technology.Data from the assay component NVS_ADME_rCYP1A1 was analyzed into 1 assay endpoint. This assay endpoint, NVS_ADME_rCYP1A1, was analyzed in the positive analysis fitting direction relative to Acetonitrile as the negative control and baseline of activity. Using a type of enzyme reporter, loss-of-signal activity can be used to understand changes in the enzymatic activity as they relate to the gene Cyp1a1. Furthermore, this assay endpoint can be referred to as a primary readout, because this assay has produced multiple assay endpoints where this one serves a enzymatic activity function. To generalize the intended target to other relatable targets, this assay endpoint is annotated to the cyp intended target family, where the subfamily is xenobiotic metabolism.
Binding assays used specific radioligands (tritiated, iodinated) with non-radioactive competitive displacement ligands in agonist or antagonist protocols (as indicated) and various reference compounds and inhibitors to titrate specific binding to receptors and transporters. Most enzyme assays (CYPs, kinases, phosphatases, proteases, HDACs) used recombinant protein and specific substrates (fluorescence mostly, some colorimetric and radioactive) and inhibitors, followed by a biochemical separation of substrate and product. All assays for the biochemical HTS were initially run in duplicate at a single concentration (10 uM for CYP450 assays and 25 uM for all others). Assay-chemical combinations meeting a pre-defined threshold (e.g., 30% inhibition and other criteria defined below) were then run in singleton concentration-response format with maximum concentration of 20 uM for CYPs and 50 uM for all others. Each assay was run with positive and negative controls, and concurrent controls on every plate. The follow-up (secondary) screen tested active chemical-pairs in concentration series, as well as a few additional assays not tested in the primary screen, some selected negative inactives, and several cases re-run in the concentration series for confirmatory purposes.

Sequence of rat CYP1A1, Cyp1a1 (gene 24296) (P00185 whole entry, looked up): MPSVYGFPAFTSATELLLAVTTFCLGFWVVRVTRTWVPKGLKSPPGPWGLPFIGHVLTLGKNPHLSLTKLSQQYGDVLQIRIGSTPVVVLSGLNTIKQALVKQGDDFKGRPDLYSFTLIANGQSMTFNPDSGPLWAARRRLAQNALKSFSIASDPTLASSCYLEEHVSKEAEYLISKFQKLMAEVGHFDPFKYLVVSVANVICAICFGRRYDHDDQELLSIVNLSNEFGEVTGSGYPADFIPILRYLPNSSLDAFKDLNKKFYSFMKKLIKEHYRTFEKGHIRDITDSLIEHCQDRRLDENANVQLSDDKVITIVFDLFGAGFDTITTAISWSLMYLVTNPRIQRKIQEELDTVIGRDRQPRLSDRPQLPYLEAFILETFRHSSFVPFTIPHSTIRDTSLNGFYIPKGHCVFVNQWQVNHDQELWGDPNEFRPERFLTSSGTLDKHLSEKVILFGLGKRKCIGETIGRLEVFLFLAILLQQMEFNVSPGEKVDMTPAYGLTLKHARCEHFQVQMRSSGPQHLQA

| Structure (SMILES) | outcome | AC50 |
| --- | --- | --- |
| COP(=S)(OC)Oc1ccc([N+](=O)[O-])c(C)c1 | inactive | – |
| CC(C)(C)C(=O)C(Oc1ccc(Cl)cc1)n1cncn1 (stereo not given) | – | 16.9 µM (active) |
| COP(=S)(OC)Oc1ccc([N+](=O)[O-])cc1 | inactive | – |
| CCOP(=S)(OCC)SCn1c(=O)oc2cc(Cl)ccc21 | inactive | – |
| CC[C@H](C)[C@H]1O[C@]2(C=C[C@@H]1C)C[C@@H]1C[C@@H](C/C=C(\C)[C@@H](O[C@H]3C[C@H](OC)[C@@H](O[C@H]4C[C@H](OC)[C@@H](O)[C@H](C)O4)[C@H](C)O3)[C@@H](C)/C=C/C=C3\CO[C@@H]4[C@H](O)C(C)=C[C@@H](C(=O)O1)[C@]34O)O2 (tested in a mixture with another compound) | inactive | – |
| CCOP(=S)(OCC)Oc1ccc([N+](=O)[O-])cc1 | – | 7.95 µM (active) |
| COP(=S)(OC)SCn1nnc2ccccc2c1=O | inactive | – |
| CC[C@H](C)[C@H]1O[C@]2(C=C[C@@H]1C)C[C@@H]1C[C@@H](C/C=C(\C)[C@@H](O[C@H]3C[C@H](OC)[C@@H](O[C@H]4C[C@H](OC)[C@@H](NC)[C@H](C)O4)[C@H](C)O3)[C@@H](C)/C=C/C=C3\CO[C@@H]4[C@H](O)C(C)=C[C@@H](C(=O)O1)[C@]34O)O2 | inactive | – |
| COc1nc(C)nc(NC(=O)NS(=O)(=O)c2ccccc2Cl)n1 | inactive | – |
| CCCN(CCOc1c(Cl)cc(Cl)cc1Cl)C(=O)n1ccnc1 | – | 2.23 µM (active) |
